Assay outcomes as filed in PubChem.
NALP1 inh: NALP1 inflammasome inhibitors in reconstituted yeast, colorimetric, S. cerevisiae, triplicate retest. S. cerevisiae NALP1/ASC/caspase-1 growth, X-gal OD620, 72 h. inhibition, % at 10 µM. hit rate 0.61% among 280,000. AID 2071, 2009; in the data active = inhibition mostly above about 24%, no sharp cut-off; inactive = mostly below about 32%
Mot1-301 SUMO: yeast Mot1-301 growth rescue at high temperature, primary screen, SUMOylation pathway inhibitor project, S. cerevisiae, ATP luminescence, 38.5C | AID 2716, 2010 | S. cerevisiae Mot1-301 growth rescue; percent above DMSO median, 100 means doubled | hit rate 1% among 320,000 | growth rescue, % at 18.8 µM;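 active = every valid replicate shows activation above 250% relative to neutral control wells; inactive = the rest, any valid replicate at or below 250%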
PolyA inhibitor: polyadenylation inhibitors in yeast reporter cells, primary screen, luminescence, S. cerevisiae. S. cerevisiae SKY197-pL101 polyadenylation reporter, beta-gal luminescence; efflux-impaired pdr1/pdr3 knockout yeast; score 100 = 6 SD above DMSO. activity score, % at 12 µM. hit rate 0.02% among 300,000. AID 1875, 2009;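 active = lowest replicate activity score at least 50, where 100 means six control SD above control mean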;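 note: yeast exposed to compound for 9 h at 30 °C; higher score means more reporter readthrough which indicates perturbed polyadenylation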
NALP3 yeast inh: NALP3 inflammasome inhibitors in reconstituted yeast, primary screen, luminescence, uHTS; Yeast reconstituted NLRP3/ASC/caspase-1, beta-gal luminescence, 24 h; inhibition, % at 10 µM; hit rate 0.39% among 330,000;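 active = inhibition of 50% or more; inactive = inhibition below 50%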
A number is an active result. Rows were chosen to be rich in hits. Some 1.8% of all compounds tested hit in one or more screens of this group.

`CC(CN1CCOCC1)OC(=O)C1COc2ccccc2O1` (stereo unspecified) gave NALP1 inh 28, Mot1-301 SUMO inactive, PolyA inhibitor inactive and NALP3 yeast inh inactive.
`O=C(N[C@@H](Cc1ccccc1)C(=O)N[C@@H](Cc1ccccc1)C(=O)O)OCc1ccccc1` gave Mot1-301 SUMO inactive, PolyA inhibitor inactive and NALP3 yeast inh inactive.
CC(C)(C)C1=CC(=O)C(=O)C(C(C)(C)C)=C1 was read as NALP1 inh 51, Mot1-301 SUMO inactive, PolyA inhibitor inactive and NALP3 yeast inh inactive.
For CSc1nc2nc(-c3ccccc3)cc(C(F)(F)F)n2n1 the results were NALP1 inh 27, Mot1-301 SUMO inactive, PolyA inhibitor inactive and NALP3 yeast inh inactive.
CC1CCN(C(=O)CN2C(=O)COc3ccc(Cl)cc32)CC1 was read as NALP1 inh inactive, Mot1-301 SUMO inactive, PolyA inhibitor inactive and NALP3 yeast inh inactive.
Screening C=CCSc1nnc(-c2cccc3ccccc23)o1 returned NALP3 yeast inh inactive.
Cc1ccc(N/N=C/c2ccncc2)cc1 was read as NALP1 inh inactive, Mot1-301 SUMO inactive, PolyA inhibitor inactive and NALP3 yeast inh inactive.
COc1ccc(CC(=O)OC(C)CN2CCOCC2)cc1 (stereo unspecified) was read as NALP1 inh 29, Mot1-301 SUMO inactive, PolyA inhibitor inactive and NALP3 yeast inh inactive.
COc1ccc(/C=N/NC(=O)C(=O)NCc2cccnc2)cc1 was read as NALP1 inh inactive, Mot1-301 SUMO inactive, PolyA inhibitor inactive and NALP3 yeast inh inactive.
N=c1sccn1CC(=O)Nc1ccc(S(N)(=O)=O)cc1 was read as NALP1 inh inactive, Mot1-301 SUMO inactive, PolyA inhibitor inactive and NALP3 yeast inh inactive.
For CCC(C)c1ccc(-c2cc(C(=O)OCC(=O)Nc3cc(C)on3)c3ccccc3n2)cc1 (stereo unspecified) the results were NALP1 inh inactive, Mot1-301 SUMO inactive, PolyA inhibitor inactive and NALP3 yeast inh inactive.
`O=c1[nH]c(SCc2ccccc2Cl)nc2c1CCCC2` gave NALP1 inh inactive, Mot1-301 SUMO inactive, PolyA inhibitor inactive and NALP3 yeast inh inactive.
Screening Cc1cccc2cc(C#N)c(SCC(=O)NCC3CCCO3)nc12 (stereo unspecified) returned NALP1 inh inactive, Mot1-301 SUMO inactive, PolyA inhibitor inactive and NALP3 yeast inh inactive.
`CSC[C@@H]1NC(=S)N(c2ccc(C)cc2)C1=O` gave NALP1 inh 75.8, Mot1-301 SUMO inactive, PolyA inhibitor inactive and NALP3 yeast inh inactive.
C[C@@H](C(=O)NCc1ccccc1)N1C(=O)C2CC=CCC2C1=O (stereo partly specified) was read as NALP1 inh 36, Mot1-301 SUMO inactive, PolyA inhibitor inactive and NALP3 yeast inh inactive.
Screening COc1ccc(CNCCc2ccc(Cl)cc2)cc1OCc1ccccc1 returned NALP1 inh inactive, Mot1-301 SUMO inactive, PolyA inhibitor inactive and NALP3 yeast inh inactive.
Screening CCOC(=O)c1ccc2c(c1)sc(=NC(=O)c1ccco1)n2CCOC returned NALP1 inh inactive, Mot1-301 SUMO inactive, PolyA inhibitor inactive and NALP3 yeast inh inactive.
For CCc1oc2ccccc2c1C(=O)CCN1CCCCC1 the results were NALP1 inh 50, Mot1-301 SUMO inactive, PolyA inhibitor inactive and NALP3 yeast inh inactive.
Screening CCOCCCNCc1cn(-c2ccc(F)cc2F)nc1-c1ccccc1C returned NALP1 inh 27, Mot1-301 SUMO inactive, PolyA inhibitor inactive and NALP3 yeast inh inactive.
Screening CCOC(=O)CNS(=O)(=O)c1cc(-c2nnc(Nc3ccc4c(c3)OCO4)c3ccccc23)ccc1C returned NALP1 inh inactive, Mot1-301 SUMO inactive, PolyA inhibitor inactive and NALP3 yeast inh inactive.
Screening Nc1nnc(CCN2C(=O)CSC2=O)s1 returned NALP1 inh inactive, Mot1-301 SUMO inactive, PolyA inhibitor inactive and NALP3 yeast inh inactive.
CCOc1ccc(S(=O)(=O)N2CCN(Cc3ccc4c(c3)OCO4)CC2)cc1Cl was read as NALP1 inh inactive, Mot1-301 SUMO 386, PolyA inhibitor inactive and NALP3 yeast inh inactive.
COc1ccccc1/C=C/C(=O)Nc1ccc(S(=O)(=O)Nc2cc(C)nc(C)n2)cc1 was read as NALP1 inh inactive, Mot1-301 SUMO 351, PolyA inhibitor inactive and NALP3 yeast inh inactive.
CS(=O)(=O)Nc1ccc(C(=O)Nc2ccccc2C(=O)N2CCCC2)cc1 was read as NALP1 inh inactive, Mot1-301 SUMO 545, PolyA inhibitor inactive and NALP3 yeast inh inactive.
CSCC[C@@H](C(=O)O)N1Cc2ccccc2C1=O was read as NALP1 inh 39, Mot1-301 SUMO inactive, PolyA inhibitor inactive and NALP3 yeast inh inactive.
Cc1cc(NC(=O)c2cc(-c3ccco3)on2)no1 was read as NALP1 inh inactive, Mot1-301 SUMO inactive, PolyA inhibitor inactive and NALP3 yeast inh inactive.
`COc1ccc(CCN(C)CCCN2CC(c3ccccc3)CC2=O)cc1OC` (stereo unspecified) gave NALP1 inh 22, Mot1-301 SUMO inactive, PolyA inhibitor inactive and NALP3 yeast inh inactive.
`Cc1ccc(OCCCCN2CCC(C)CC2)cc1` gave NALP1 inh inactive, Mot1-301 SUMO inactive, PolyA inhibitor inactive and NALP3 yeast inh inactive.
Screening N#Cc1cc(-c2ccccc2)nnc1Sc1ccccc1 returned NALP1 inh inactive, Mot1-301 SUMO inactive, PolyA inhibitor inactive and NALP3 yeast inh inactive.
`Cc1ccc(-c2nc(-c3ccccn3)sc2CC(=O)O)cc1` gave Mot1-301 SUMO 328, PolyA inhibitor inactive and NALP3 yeast inh inactive.
Screening O=C(COC(=O)Cn1cnc2ccccc21)Nc1ccc2c(c1)C(=O)c1ccccc1C2=O returned NALP1 inh 50, Mot1-301 SUMO inactive, PolyA inhibitor inactive and NALP3 yeast inh inactive.
For C/C(=N/NC(=O)c1sc(NS(=O)(=O)c2ccccc2)nc1C)c1sc(N)nc1C the results were NALP1 inh inactive, Mot1-301 SUMO inactive, PolyA inhibitor inactive and NALP3 yeast inh inactive.
For COc1ccc(NCc2ccc([N+](=O)[O-])s2)c(OC)c1 the results were NALP1 inh 52 and Mot1-301 SUMO inactive.
For COc1ccc(/C=C(\NC(=O)c2ccccc2)C(=O)NC2CCS(=O)(=O)C2)cc1 (stereo unspecified) the results were Mot1-301 SUMO 269, PolyA inhibitor inactive and NALP3 yeast inh inactive.
For CC(=O)Oc1ccc(N(C(C)=O)S(=O)(=O)c2ccc(C)cc2C)c2ccccc12 the results were NALP1 inh inactive, Mot1-301 SUMO inactive, PolyA inhibitor inactive and NALP3 yeast inh inactive.
Nc1[nH]n2c(=O)cc(-c3ccccc3)nc2c1N=Nc1ccc2c(c1)OCO2 was read as NALP1 inh 42, Mot1-301 SUMO inactive, PolyA inhibitor inactive and NALP3 yeast inh inactive.
CCOc1ccc(S(=O)(=O)Nc2cccc(N(C)S(C)(=O)=O)c2)cc1 was read as NALP1 inh 42, Mot1-301 SUMO inactive, PolyA inhibitor inactive and NALP3 yeast inh inactive.
For CC(C)(C#N)Nc1ccccc1 the results were NALP1 inh 17.5, Mot1-301 SUMO inactive, PolyA inhibitor inactive and NALP3 yeast inh inactive.
O=C(Nc1nccs1)c1ccc(COc2c(F)c(F)cc(F)c2F)o1 was read as Mot1-301 SUMO inactive and NALP3 yeast inh inactive.
`O=C(NN1C(=O)c2cc(Br)ccc2NC1c1cc(Br)cc(Br)c1O)c1ccncc1` (stereo unspecified) gave NALP1 inh 57, Mot1-301 SUMO inactive, PolyA inhibitor inactive and NALP3 yeast inh inactive.
